The values below come from PubChem BioAssay AID1626 (SRMLSC, 2009).

Hit rate of the full screen: of about 220,000 compounds, about 2,000 (0.91%) were called active. Roughly 2% stayed inconclusive and do not appear here. The list is a sample of the results. Potency and affinity values are given separately. A number with no mark means an inactive call. Cut-off read from the data, not from the text of the source: inconclusive = inhibition above about 80% without an active follow-up result; inactive = below that; test concentration not stated here.

A short description of this assay: M. tuberculosis H37Rv growth inhibitors, H37Rv strain (AID 1626).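 Note: bacteria incubated seven days before Alamar blue readout; 0% = bacteria only wells and 100% = bacteria with antibiotic wells.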 The following applies: stronger effect = higher value, concentration not given here.
Take `COc1ccccc1OCCSc1nc2ccccc2n1CCO`: the inhibition (in general, the relative decrease from the control value, in per cent) was -6.33%. For `O=C1CC(NCc2ccc(F)cc2)C(=O)N1c1ccccc1` (configuration not stated), the inhibition is -1.25%. The same measure for `CCOC(=O)N1CCN(C(=O)C2CCN(S(=O)(=O)c3ccc(C)cc3)CC2)CC1`: -7.16%. For the molecule `COc1ccccc1-n1c(SCC(=O)N2CCOCC2)nc(O)c(Cc2ccccc2)c1=O`, the inhibition was -3.87%. With `C[C@@H]1C=C[C@](Cc2ccccc2)(C(=O)NCC2CC2)N1C(=O)c1ccccc1`, the inhibition was -23%. Turning to `COc1cc2c(cc1NC(=O)c1ccc3c(c1)OCO3)oc1ccccc12`, the inhibition was -1.46%. The value for `COc1ccccc1NC(=S)NCc1ccc2c(c1)OCO2` was 7.62%; that for `COc1ccccc1CC(=O)Nc1cc2oc3ccccc3c2cc1OC` was -9.4%; that for `COc1cc2c(cc1NC(=O)COc1ccccc1OC)oc1ccccc12` was 0.28%. `O=C(CN(C(=O)Cn1nnc(-c2ccc(F)cc2)n1)C1CCCC1)NC1CCCC1`: the inhibition is 0.92%. The same measure for `O=[N+]([O-])c1ccc(N2CCN(C(=S)c3cccc([N+](=O)[O-])c3)CC2)cc1`: 1.74%. For the molecule `CCN(C1CCCCC1)S(=O)(=O)c1ccc(C(=O)O)cc1`, the inhibition was -11.6%. As to `CCO[C@H]1OC(C(=O)N2CCOCC2)=C[C@@H](c2ccccc2)[C@@H]1CCCO`, the inhibition is 0.78%. The value for `Cc1ccccc1OCCn1cc(C(=O)C(=O)N2CCOCC2)c2ccccc21` was 5.53%; that for `O=C(CO/N=C/c1ccccc1Cl)N1CCCc2ccccc21` was 4.05%; that for `COc1ccccc1N1CCN(C(=O)C(Sc2ccccc2)c2ccccc2)CC1` (configuration not stated) was -2.82%. Take `Cc1nc(-c2cc(-c3nc(-c4ccc(C(F)(F)F)cc4)no3)no2)cs1`: the inhibition was 7.08%. The same measure for `CC(=O)c1csc(COc2ccc(Cl)cc2)n1`: -4.98%; for `Cc1onc(C(=O)NN)c1-c1csc(COc2ccc(Cl)cc2)n1`: -10.6%; for `CC(C)NC(=O)NNC(=O)c1cc(COc2cc(Cl)cc(Cl)c2)on1`: -6.1%. On to `CCOC(=O)c1sc(-c2ccc(C(F)(F)F)cc2)nc1O`, for which the inhibition is -1.38%. Consider `CCOC(=O)c1csc(COc2ccccc2Cl)n1`, for which the inhibition is -4.66%. On to `CCOC(=O)c1csc(NC(=O)COc2ccc(Cl)cc2Cl)n1`, for which the inhibition was -7.94%.

As to `CCC(=O)NNC(=O)c1cc(COc2cc(Cl)cc(Cl)c2)on1`, the inhibition is 13.9%. The value for `O=C(/C=C/c1ccccc1[N+](=O)[O-])N1CCN(c2ccccc2F)CC1` was 4.82%.

Turning to `O=C(O)c1ccc(S(=O)(=O)N2CCC(c3nc(-c4ccccc4Cl)no3)CC2)cc1`, the inhibition is -8.76%. Regarding `O=C(COC(=O)/C=C/c1ccc(Br)o1)Nc1ccccc1F`, the inhibition was 8.52%. The same measure for `Cc1ccc(C2=NC(=O)/C(=C/c3cc(O)c(O)c(Br)c3)S2)cc1`: -2.49%; for `Cn1ncc2c(NCc3cccc(C(F)(F)F)c3)c(C(=O)O)cnc21`: -1.6%. The same measure for `CCN(CC)C1CCN(C(=O)CCc2nnc(CCCCc3ccccc3)o2)C1` (configuration not stated): -6.99%; for `Cc1csc2c(N3CCN(C(=O)c4ccc(C(C)(C)C)cc4)CC3)ncnc12`: 5.47%. Consider `CCCC(=O)Nc1cc(-c2nn(C)c(=O)c3ccccc23)ccc1N1CCOCC1`, for which the inhibition is -6.76%.

As to `CCCn1c(N)c(C(=O)CN2CCc3ccccc3C2)c(=O)n(C)c1=O`, the inhibition is 0.315%. The value for `CC(=O)Nc1ccc(OCC(O)Cn2c(C)nc3ccccc32)cc1` (configuration not stated) was 5.23%. For `O=C(OC1CCCCC1=O)c1cc(Cl)ccc1[N+](=O)[O-]` (configuration not stated), the inhibition is -3.33%. The same measure for `Cc1ccc(NC2(c3nnnn3-c3c(C)cccc3C)CCCCC2)cc1`: 16.4%. For the molecule `CCOC(=O)c1csc(COc2ccc(OC)cc2)n1`, the inhibition is -4.8%.

As for `CC(=O)c1csc(COc2ccccc2)n1`, the inhibition is -10.3%. The same measure for `Cc1cccc2nc(CSc3nnc(N)s3)cn12`: 0.64%; for `Cc1ccc(C(=O)N/C(=C/c2ccc(-c3ccc(Br)cc3)o2)C(=O)NC2CCS(=O)(=O)C2)cc1` (configuration not stated): 2.02%.

In the case of `CCNc1ccc(C(=O)OCC)cc1NC(=O)c1cc(S(=O)(=O)N2CCOCC2)ccc1C`, the inhibition was 0.89%. The value for `O=C(CN1CC(=O)Oc2ccccc21)NCc1ccco1` was 0.53%. The value for `CCc1cc(-c2n[nH]c(C)c2-c2nc(C)cs2)c(O)cc1OC` was 4.46%; that for `Cc1nn(Cc2ccccc2)c(Cl)c1C(=O)NC1CCCc2ccccc21` (configuration not stated) was 12.6%; that for `CCCNC(=O)C1CC(=O)N(c2ccc(OCC(=O)Nc3cc(C)cc(C)c3)cc2)C1` (configuration not stated) was -2.31%. Regarding `CCOC(=O)COc1ccccc1/C=C\[N+](=O)[O-]`, the inhibition is 11.3%. The same measure for `O=[N+]([O-])/C=C/c1c(OCc2ccccc2)ccc2ccccc12`: 42%; for `O=C(CSc1nnc(Cc2cc(=O)[nH]c(=O)[nH]2)n1-c1ccc(Cl)cc1)NC1CCCC1`: -1.17%; for `COc1ccc(OC)c(C2C=C(c3ccc(C)c(C)c3)Nc3nnnn32)c1` (configuration not stated): 6.69%. The value for `COc1cccc(C2=CC(c3ccc(OC)c(OC)c3OC)n3nnnc3N2)c1` (configuration not stated) was -9.14%; that for `COc1ccc(C(=O)N(C)C2CCN(C)CC2)cc1S(=O)(=O)Nc1cc(Cl)ccc1Cl` was -15.1%; that for `Cc1nc(=S)c2c([nH]1)-c1ccccc1CC21CCCCC1` was 6.17%. The same measure for `Cc1ccc(C(=O)N/N=C/c2nc3ccccc3n2C)cc1`: 62.7%; for `Cn1c(/C=N/O)nc2ccccc21`: -6.75%; for `Cc1ccc2cc(/C=N/NC(=O)c3ccccc3[N+](=O)[O-])c(Cl)nc2c1`: -0.86%. Turning to `Cc1nn(CC(=O)Nc2ccccn2)c(C)c1[N+](=O)[O-]`, the inhibition is -1.31%.

`COc1cccc(C(=O)NCc2cccnc2)c1`: the inhibition is -9.43%. For `Cc1ccc(NC(=O)COc2ccc(/C=C3/SC(=Nc4ccccc4)N(Cc4cccnc4)C3=O)cc2)cc1`, the inhibition was 2.56%.

With `CN1C(=O)/C(=C/c2ccccc2Cl)Sc2ccc(C(=O)NCc3cccnc3)cc21`, the inhibition is 34.2%. The same measure for `CCOc1ccc(/C=C2/Sc3ccc(C(=O)N4CCN(C(=O)c5ccco5)CC4)cc3N(C)C2=O)cc1OC`: -1.76%. The same measure for `COc1ccc(C(=O)NCc2cccnc2)cc1OC`: -4.7%; for `CCOc1cc(/C=C2/SC(=Nc3ccccc3)N(Cc3cccnc3)C2=O)ccc1OCC#N`: -1.44%; for `COc1ccc(N(C(=O)Nc2ccc(Cl)cc2)C2=NCCC2)cc1`: -4.11%. Consider `CCCN(CCC)CCCNC(=S)Nc1ccc2nc(N3CCN(C)CC3)cc(C)c2c1`, for which the inhibition is -1.09%.

With `CCN(CC)C(NC(=O)Cc1ccccc1)C(Cl)(Cl)Cl` (configuration not stated), the inhibition is -7.35%. With `Cc1sc2nc(-c3ccccc3)[nH]c(=O)c2c1-c1ccccc1`, the inhibition is -4.26%. Take `O=c1[nH]c(-c2ccncc2)nc2ccccc12`: the inhibition is -5.72%. The same measure for `O=c1[nH]c(-c2cccnc2)nc2sc(-c3ccccc3)cc12`: 6.5%.

Consider `c1ccc(-c2nc3ccccc3[nH]2)nc1`, for which the inhibition is -3.79%. The same measure for `c1ccc(-c2nc3cc4ccccc4cc3[nH]2)nc1`: -3.91%; for `O=c1[nH]c(-c2ccccn2)cc2ccccc12`: -4.45%; for `O=c1[nH]c(-c2ccccc2)nc2sc(-c3ccccc3)cc12`: 0.66%. Turning to `Cc1sc2nc(-c3ccncc3)[nH]c(=O)c2c1-c1ccccc1`, the inhibition was -3.4%. As for `O=[N+]([O-])c1cc(C(F)(F)F)ccc1NCCCN1CCOCC1`, the inhibition is 7.61%. The same measure for `COc1cc(C(=O)Nc2cc(C)cc(C)c2)c(-n2cnnn2)cc1OC`: 5.79%; for `CCC(C)OC(=O)C1=C(C)O[C@]23OC(N)=C(C#N)[C@]12C(=O)c1ccccc13` (some centres not stated): 3.72%; for `Clc1ccc(-c2ccn[nH]2)cc1`: 58.5%.

Regarding `COC(=O)c1ccc(NS(=O)(=O)c2ccc3c(c2)oc(=O)n3C)cc1`, the inhibition was -7.58%. Regarding `CCOC(=O)C1CCN(c2nc(C)cc(C)c2C#N)CC1`, the inhibition was 2.49%. The same measure for `Cc1cc(C)nc(SC2=CS(=O)(=O)c3ccccc32)n1`: 3.84%. As for `Cn1c(SC2=CS(=O)(=O)c3ccccc32)nc2ccccc21`, the inhibition was 54.9%. On to `CCOC(=O)c1sc(NC(=O)CSc2nncn2C)nc1C`, for which the inhibition is 4.68%. The value for `O=C(c1ccc(N2C(=O)C3C4c5ccccc5C(c5ccccc54)C3C2=O)cc1)N1CCOCC1` (configuration not stated) was -4.29%.

Consider `COC(=O)c1sc(OC)cc1OCc1ccc(C)cc1`, for which the inhibition is -1.7%. With `CCC(NC(=O)c1ccc([N+](=O)[O-])cc1[N+](=O)[O-])c1ccccc1` (configuration not stated), the inhibition was -5.13%. The value for `COc1ccccc1NC(=O)c1ccc([N+](=O)[O-])cc1[N+](=O)[O-]` was 3.09%; that for `CCCSc1ccc(-c2nn(-c3ccccc3)cc2/C=C(/C#N)C(=O)NCCCOC)cc1` was -7.18%; that for `N#C/C(=C\c1ccc([N+](=O)[O-])cc1)C(=O)NCCCn1ccnc1` was 3.27%. The same measure for `CCSc1ccc(-c2nn(-c3ccccc3)cc2/C=C(/C#N)C(=O)NCCCOC)cc1`: -5.12%; for `O=C(NCCCn1ccnc1)c1cn(-c2ccccc2)nc1-c1ccc(F)cc1`: 4.17%. The value for `CSCCC(NS(=O)(=O)c1ccc(Cl)cc1)C(=O)OCC(=O)c1c(C)[nH]c2ccccc12` (configuration not stated) was -2.72%.

In the case of `C/C=C(\C)C(=O)N1CC2(CC(c3cccc(NC(=O)CC(c4ccccc4)c4ccccc4)c3)=NO2)C[C@H]1C(N)=O` (some centres not stated), the inhibition was 4.13%.
